Compounds with a hit are over-represented: about 21% of the library has one in this group of screens.
Pf growth 48h = P. falciparum growth inhibition at 48 hours (one generation); P. falciparum luciferase growth in erythrocytes, 48 h; Potency, µM (highest dose often 28.7 µM), most hits filed as inhibitors; actives 5.9% (n = 310,000)
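Erythrocytes infected with P. falciparum carrying an integrated firefly luciferase reporter (2% hematocrit, 0.1% parasitemia final) were exposed to compounds in RPMI 1640 with 0.5% Albumax at 37 C, 5% CO2. Growth inhibition was scored as reduced luminescence.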
CHX counter = affects cycloheximide protein synthesis inhibition readout, counter-screen; cell reporter, cycloheximide protein synthesis inhibition counterscreen; max response, %; actives 12% (n = 300,000); AID 2314; in the data active means max response mostly above about 13%, no sharp cut-off; inactive means mostly below about 14%; further: read at 38.3 µM for the half of the compounds with a filed dose
Shiga toxin inh = Shiga toxin inhibition | Vero cells, Shiga toxin protein synthesis inhibition reporter | inhibition, % at 38.7 µM | actives 9.2% (n = 290,000) | AID 2315; in the data active means inhibition mostly above about 28%, no sharp cut-off; inactive means mostly below about 43%
NS1 function inh = influenza NS1 inhibition; Potency, µM (top dose mostly 46.1 µM); actives 0.4% (n = 270,000); AID 2326; calls by dose curve; further: actives are rising curves; nearly all actives have a fitted effect of over 50% in size
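Read-out: OD600 growth recovery of NS1-expressing budding yeast. Cells grown overnight at 30C in -URA glucose medium, washed, resuspended and diluted 1:100 in 2% galactose assay medium, pH 6.0. Same strain lacking NS1 served as positive control.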
Pf growth 96h = P. falciparum growth inhibition at 96 hour, primary screen for plastid delayed-death inhibitors; actives 6.9% (n = 320,000); P. falciparum luciferase reporter growth, 96 h; AID 504834; Potency, µM (titrated, usually from 28.7 µM), actives largely listed as inhibitors
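P. falciparum expressing integrated firefly luciferase, in erythrocytes at 2% hematocrit, 0.05% parasitemia, incubated with compounds 96 h at 37 C, 5% CO2. Growth inhibition read as loss of luminescence; two-generation exposure targets delayed-death apicoplast inhibitors.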
Of the large screens only hits and unclear results are named; the others gave an inactive call. Unless noted, the call rests on the fitted dose curve; in most records, active means well fitted inhibition curve with a large enough effect; inconclusive means small, poorly fitted or top-dose-only effect, or another doubt; inactive means no such curve, though single readings can be large or run the other way.

COc1ccc(-n2cc(-c3ccccc3)c3c(NN4CCOCC4)ncnc32)cc1	none (no result: NS1 function inh)
COCCN(C(=O)CNC(=O)c1cccs1)C(C(=O)NC1CCCCC1)c1ccco1 (stereo unspecified)	none (no result: Pf growth 96h)
COc1ccc(-c2nc(Cn3c(SCc4cccc(F)c4)nc4ccncc43)c(C)o2)cc1OC	Pf growth 48h 12µM, CHX counter 12
CCn1c(SCC(=O)Nc2ccc(C(C)=O)cc2)nc2nc3c(cc2c1=O)CCCC3	Pf growth 48h inconclusive, CHX counter 26, Shiga toxin inh 46, Pf growth 96h inconclusive
Cc1cccc(OCCCn2c(CCNC(=O)C(C)C)nc3ccccc32)c1	none
Cc1ccc(NC(=O)CN2C(=O)S/C(=C\c3cc(Cl)c(OCC(=O)O)c(Cl)c3)C2=O)cc1	none (no result: Shiga toxin inh)
CCn1cc(C(=O)O)c(=O)c2cnc(N3CCN(C(=S)NC(=O)c4ccc(Cl)cc4)CC3)nc21	none
C/C(=C\C(=O)c1ccc(Br)cc1)NCc1ccccc1	CHX counter 19 (no result: Pf growth 48h)
Cc1onc(-c2ccccc2Cl)c1C(=O)Nc1cccnc1	Pf growth 48h inconclusive (no result: Pf growth 96h)
Cc1cc(C)nc(-n2ncc3c2CC(c2cccc(Cl)c2)CC3=O)n1 (stereo unspecified)	Pf growth 48h inconclusive, Pf growth 96h 4.1µM (no result: NS1 function inh)
O=C(Nc1ccccc1)ON=C1c2ccccc2-c2ccccc21	none
C=C(C)Cn1c(NCCC)nc2c1c(=O)n(C)c(=O)n2C	none
O=C(c1ccco1)N1CCN(S(=O)(=O)c2ccc(S(=O)(=O)NC3CCCCC3)cc2)CC1	Pf growth 48h inconclusive
COc1cccc(Nc2nc(-c3cccc(N4C(=O)c5ccccc5C4=O)c3)cs2)c1	CHX counter 33, NS1 function inh inconclusive
CCOC(=O)c1ccc(NC(=S)N2CCN(CCO)CC2)cc1	none
CCCCc1ccc(NC(=S)N2CCCC(C)C2)cc1 (stereo unspecified)	CHX counter 21, Shiga toxin inh 41
C/C(CCc1ccc2c(c1)OCO2)=N\NC(=O)c1ccc(C)cc1C	CHX counter 39, Shiga toxin inh 77
COc1cc(O)c(C(CCN2CCCCC2)c2cc(OC)c(OC)c(OC)c2)c(OC)c1 (stereo unspecified)	Pf growth 48h 0.738µM, Pf growth 96h 1.85µM
Oc1c(N=NC(=S)Nc2ccccc2F)c2ccccc2n1Cc1ccccc1Cl	Pf growth 48h 5.2µM, Pf growth 96h inconclusive (no result: NS1 function inh)
Cc1cc(=O)oc2cc(O)c(CN(C)CC(=O)O)cc12	none (no result: Pf growth 48h, CHX counter, Shiga toxin inh, Pf growth 96h)
Cn1nnc(NC(=O)c2ccc3ccccc3c2)n1	Pf growth 48h inconclusive, CHX counter 30, Shiga toxin inh active, Pf growth 96h inconclusive
CC(C)C(=O)Nc1nc(-c2ccc3c(c2)CCN3C(=O)C2CC2)cs1	Shiga toxin inh 59.0
CN1CCN(Cc2ccc(Sc3ccc(Cl)cc3)c([N+](=O)[O-])c2)CC1	Pf growth 48h inconclusive, Pf growth 96h 0.17µM (no result: NS1 function inh)
Cc1c(C(=O)N2CCOCC2)cc(C(C)(C)C)n1-c1ccccc1	Pf growth 48h 9.3µM, Pf growth 96h 9.3µM
CCOC(=O)c1c(C=O)c2sc(C)cc2n1C	CHX counter 22.1 (no result: NS1 function inh)
O=C(/C=C/c1ccccc1[N+](=O)[O-])N1CCc2ccccc2C1	CHX counter 21.3, Pf growth 96h inconclusive
Cc1ccccc1OCC(=O)NC(=S)Nc1ccccc1N1CCN(S(C)(=O)=O)CC1	none
Cc1cccn2cc(CSc3nnc(Nc4ccc(C(C)C)cc4)s3)nc12	Pf growth 48h inconclusive, Pf growth 96h inconclusive
COc1ccc(/C=N\NC(=O)c2ccccc2F)cc1COc1ccc(F)cc1F	Pf growth 48h inconclusive, CHX counter 24, Shiga toxin inh 32, Pf growth 96h inconclusive
CCS(=O)(=O)N1Cc2ccccc2CC1C(=O)Nc1ncc(C)s1 (stereo unspecified)	CHX counter 40, Shiga toxin inh 108
CSCc1ccc(C(=O)N2CCCC(Nc3ccc4c(c3)OCCO4)C2)o1 (stereo unspecified)	none
CC1CN(CC(=O)Nc2ccc(Br)cn2)CC(C)O1 (stereo unspecified)	none
O=C1c2ccccc2C(=O)N1CC(O)COc1ccccc1Cl (stereo unspecified)	CHX counter 45, Shiga toxin inh 91
COc1ccc(CCN2CC(C(=O)N(C)Cc3ccc4nsnc4c3)CCC2=O)cc1 (stereo unspecified)	Pf growth 96h inconclusive
COc1ccc(/C=C(\C#N)C(=O)NCC(c2ccc(F)cc2)N2CCOCC2)cc1 (stereo unspecified)	Pf growth 48h inconclusive, Pf growth 96h inconclusive
CC(=O)NCCOC(=O)c1nn(Cc2ccccc2)c(=O)c2ccccc12	none
CCCc1cc2c(=O)c(-c3ccc4c(c3)OCCO4)coc2cc1OC(=O)c1ccco1	CHX counter 30, Shiga toxin inh 98
Cc1ccc(C)c(N/C(N)=N/c2nc(C)cc(C)n2)c1	Pf growth 48h 12µM, Pf growth 96h inconclusive
COc1ccc(NC(=O)CSc2nnc(-c3ccc(F)cc3)o2)cn1	none (no result: CHX counter, Shiga toxin inh, NS1 function inh)
C/C(=N\NC(=O)c1ccc(C)cc1C)c1ccc(-n2ccnc2)cc1	CHX counter 27, Pf growth 96h inconclusive
CC1CCN(CC(=O)Nc2cccc(Cl)c2)CC1	none
CC(C)Nc1nc(Cl)nc(NCCOc2ccccc2)n1	none
NC(=O)CC(NC(=O)c1ccc(Br)cc1)c1ccc(N2CCCCCCC2)c([N+](=O)[O-])c1 (stereo unspecified)	NS1 function inh inconclusive, Pf growth 96h 2.94µM
CC(Oc1ccccc1)C(=O)N(CCC1=CCCCC1)c1c(N)n(Cc2ccccc2)c(=O)[nH]c1=O (stereo unspecified)	Pf growth 48h inconclusive, Pf growth 96h inconclusive
CCC(C(=O)Nc1ccc2c(c1)OCCO2)n1nnc2ccccc2c1=O (stereo unspecified)	CHX counter 59.4, Shiga toxin inh 65.8
COc1ccccc1NC(=O)CSc1n[nH]c(-c2ccccn2)n1	Pf growth 96h inconclusive
O=C(N1CCCCC1)C1(c2ccccc2)CCOCC1	NS1 function inh inconclusive, Pf growth 96h 12µM
Cc1cccc(OCc2nc3ccccc3n2C)c1	CHX counter 37, Shiga toxin inh 29
O=C(NNC(=O)c1ccccc1O)c1ccc(Cl)c(S(=O)(=O)N2CCc3ccccc32)c1	Pf growth 48h inconclusive (no result: CHX counter, Shiga toxin inh, NS1 function inh)
Cc1ccc2c(CN3CCN(S(=O)(=O)/C=C/c4ccccc4)CC3)cc(=O)oc2c1	Pf growth 48h inconclusive, NS1 function inh inconclusive, Pf growth 96h 9.28µM
COc1ccc(/C=N\NC(=O)c2sccc2C)cc1Cn1nc(C)cc1C	Pf growth 48h inconclusive, CHX counter 42, Shiga toxin inh 105, Pf growth 96h inconclusive
CCN(C(=O)COC(=O)c1[nH]c(C)c(C(C)=O)c1C)C1CCS(=O)(=O)C1 (stereo unspecified)	Pf growth 48h inconclusive
COC(=O)CC1C(=O)NCCN1C(=O)c1ccc([N+](=O)[O-])cc1 (stereo unspecified)	none (no result: Pf growth 48h)
C=CCn1c(C)csc1=Nc1ccccc1C	CHX counter 29.5, Pf growth 96h inconclusive
COc1ccc(CC(NC(C)=O)C(=O)NC2CCN(c3nnnn3-c3ccccc3)CC2)cc1 (stereo unspecified)	none
CCn1c(C)nc2cc(C(=O)N=Nc3c(O)[nH]c4c(C)cc(C)cc34)ccc21	Pf growth 48h 9.28µM, Pf growth 96h 6.57µM
CCOc1ccc(OCC)c(NC(=O)CC2Oc3ccc(C)cc3NC2=O)c1 (stereo unspecified)	Pf growth 96h 10µM (no result: Pf growth 48h)
CCn1c(SCc2ccc(F)cc2)nnc1-c1nn(-c2ccccc2)ccc1=O	Pf growth 48h inconclusive, Pf growth 96h 5.2µM
CCCCCCCCCCCCCCCC(=O)N[C@@H](COP(=O)(O)O)C(=O)O	none (no result: Pf growth 48h, NS1 function inh, Pf growth 96h)
CCCc1nc(SCC(=O)N2CCC(Cc3ccccc3)CC2)c2c(=O)n(C)c(=O)n(C)c2n1	Pf growth 48h inconclusive
Cc1ccc(-c2ocnc2C(=O)N2CCOCC2)cc1	Pf growth 96h inconclusive
O=C(O)c1coc2ccccc12	none (no result: Pf growth 96h)
